Data on 3 compounds can be found in PubChem BioAssay (EPA / NIEHS).

Test [1] can be described thus: ATG_E_Box_CIS: Attagene CIS-FACTORIAL HepG2 Assay for human Enhancer Box (E-box) (AID 2282936). The settings on record: HepG2 E-box cis-reporter transcription, actives raise or lower the signal. Summed up:
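DMSO served as negative control and baseline for bidirectional fitting. Human hepatoma HepG2 cells, transiently transfected with cis-reporter constructs, were dosed 24 h; reporter mRNA read by RT-PCR and capillary electrophoresis.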

Test [2] is described as follows: ATG_M_61_CIS: Attagene CIS-FACTORIAL HepG2 Assay for M61 Transcription Factor (Internal Marker) (AID 2282937). The note with it: HepG2 Attagene CIS-FACTORIAL M61 internal marker reporter; actives raise or lower the signal. A digest of the protocol:
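HepG2 cells transiently transfected with multiplexed cis-promoter reporter units reporting endogenous transcription factor activity, measured 24 h after dosing. Reporter mRNA quantified by RT-PCR and capillary electrophoresis; bidirectional fit against DMSO baseline.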

Test [3] can be described thus: ATG_EGR_CIS: Attagene CIS-FACTORIAL HepG2 Assay for human Early Growth Response 1 (EGR1) (AID 2282938). The note with it: HepG2 Attagene CIS-FACTORIAL EGR reporter mRNA; actives raise or lower the signal. A digest of the protocol:
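HepG2 cells transiently transfected with cis-element-driven multiplexed reporter units, dosed for 24 h. EGR1-element reporter mRNA quantified by RT-PCR, 6-FAM labelling, HpaI digestion and capillary electrophoresis; bidirectional fit versus DMSO.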

A short description of test [4]: ATG_M_19_CIS: Attagene CIS-FACTORIAL HepG2 Assay for M19 Transcription Factor (Internal Marker) (AID 2282939). The settings on record: HepG2 Attagene CIS-FACTORIAL M19 internal marker reporter; actives raise or lower the signal. A digest of the protocol: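 Following a 24 h exposure, RNA from transfected HepG2 cells was reverse-transcribed, PCR-amplified with reporter-specific primers, end-labelled with 6-FAM and HpaI-digested before capillary separation. Values represent gain or loss versus DMSO.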

Test [5] is described as follows: ATG_ERE_CIS: Attagene CIS-FACTORIAL HepG2 Assay for Estrogen Response Element (ERE) (AID 2282940). The note with it: HepG2 ERE cis-reporter, Attagene RNA transcript; actives raise or lower the signal. A digest of the protocol: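 HepG2, transient cis-reporter units, 24 h exposure. RNA isolated, oligo(dT) RT, reporter-specific PCR, FAM extension, HpaI cut, CE detection. Gain/loss-of-signal vs DMSO.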

Test [6] in a line: ATG_Ets_CIS: Attagene CIS-FACTORIAL HepG2 Assay for human Erythroblast Transformation Specific (ETS) (AID 2282941). The note with it: HepG2 ETS cis-reporter transcription, actives raise or lower the signal. Summed up: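 HepG2 cells transfected with multiple cis-regulated reporter units measuring endogenous ETS-driven transcription, 24 h after dosing. Reporter mRNA quantified by RT-PCR with capillary electrophoresis; bidirectional fit relative to DMSO.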

Test [7] has as its target Hepatocyte nuclear factor 3-beta (Homo sapiens) (UniProt Q9Y261). Put plainly: ATG_FoxA2_CIS: Attagene CIS-FACTORIAL HepG2 Assay for human Forkhead box A2 (FOXA2) (AID 2282942). The settings on record: HepG2 cis-reporter transcription factor activity, 24 h; actives raise or lower the signal. A digest of the protocol: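 HepG2 transiently transfected with a multiplexed cis-promoter reporter library read endogenous FOXA2 activity. After 24 h compound exposure, reporter mRNA was quantified by RT-PCR, HpaI digestion and capillary electrophoresis. Bidirectional fit against DMSO.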

Test [8] can be described thus: ATG_FoxO_CIS: Attagene CIS-FACTORIAL HepG2 Assay for human Forkhead box O (FoxO) (AID 2282943). The note with it: HepG2 Attagene cis-reporter, FoxO element, mRNA; actives raise or lower the signal. Summed up: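 Endogenous transcription factor activity read from multiplexed cis-promoter reporter transcripts in transiently transfected HepG2, 24 h after dosing. Reporter RNA measured via RT-PCR plus capillary electrophoresis of FAM-labeled products; gain or loss relative to DMSO.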

A short description of test [9]: ATG_GATA_CIS: Attagene CIS-FACTORIAL HepG2 Assay for human GATA Binding Protein (AID 2282944). The settings on record: HepG2 GATA cis-element reporter, Attagene multiplex mRNA; actives raise or lower the signal. Summed up: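 DMSO serves as negative control and baseline for bidirectional fitting of reporter mRNA changes. HepG2 cells bearing transiently transfected cis-promoter reporters were exposed 24 h; transcripts detected via RT-PCR and capillary electrophoresis.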

Test [10] in a line: ATG_GLI_CIS: Attagene CIS-FACTORIAL HepG2 Assay for human Zinc Finger Protein GLI1 (AID 2282945). The settings on record: HepG2, Attagene cis-factorial reporter mRNA, GLI element; actives raise or lower the signal. A digest of the protocol: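 Bidirectional curve fits relative to DMSO, using reporter mRNA levels from RT-PCR plus capillary electrophoresis. Cells were HepG2 transiently carrying cis-regulated reporter constructs, harvested 24 h after dosing.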

In test [11] the target is Bile acid receptor (Homo sapiens) (UniProt Q96RI1). Put plainly: ATG_IR1_CIS: Attagene CIS-FACTORIAL HepG2 Assay for human Nuclear Receptor Subfamily 1 Group H Member 4 (NR1H4), IR1 submotif (AID 2282946). The settings on record: IR1 reporter transcription, actives raise or lower the signal. Summed up: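 Cells (human HepG2) carry transiently transfected cis-promoter reporter transcription units. Compounds are incubated 24 h, total RNA is reverse-transcribed and amplified, and labelled fragments are resolved by capillary electrophoresis. Curves use DMSO as baseline.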
Sequence of Bile acid receptor (Homo sapiens) (Q96RI1 whole entry, looked up, the tested form may be a part): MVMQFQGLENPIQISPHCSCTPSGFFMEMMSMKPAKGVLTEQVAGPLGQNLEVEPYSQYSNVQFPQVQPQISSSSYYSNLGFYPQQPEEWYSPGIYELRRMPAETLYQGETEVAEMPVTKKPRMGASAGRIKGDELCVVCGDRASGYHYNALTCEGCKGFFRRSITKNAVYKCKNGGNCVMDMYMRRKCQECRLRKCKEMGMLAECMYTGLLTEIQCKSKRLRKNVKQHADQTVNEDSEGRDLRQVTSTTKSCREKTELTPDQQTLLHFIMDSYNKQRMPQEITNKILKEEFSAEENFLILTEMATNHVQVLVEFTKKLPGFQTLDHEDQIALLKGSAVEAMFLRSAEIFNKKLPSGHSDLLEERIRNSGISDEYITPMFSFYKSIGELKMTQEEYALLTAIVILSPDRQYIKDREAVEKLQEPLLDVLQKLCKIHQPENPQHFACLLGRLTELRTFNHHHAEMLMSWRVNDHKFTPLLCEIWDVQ

Test [12] in a line: ATG_GRE_CIS: Attagene CIS-FACTORIAL HepG2 Assay for human Glucocorticoid Response Elements (GRE) (AID 2282947). The settings on record: HepG2 GRE cis-reporter, Attagene multiplex mRNA; actives raise or lower the signal. A digest of the protocol: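 Assay uses human hepatoma HepG2 cells transfected with cis-promoter reporter units, exposed 24 h. mRNA from reporters detected by RT-PCR plus capillary electrophoresis; DMSO serves as negative control and baseline.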

Test [13] is described as follows: ATG_ISRE_CIS: Attagene CIS-FACTORIAL HepG2 Assay for human Interferon Regulatory Factor 1 (IRF1) binding to an Interferon-Stimulated Response Element (ISRE) (AID 2282948). The note with it: HepG2 ISRE cis-reporter (Attagene), mRNA transcription readout; actives raise or lower the signal. Summed up: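 Transiently transfected HepG2 cells carrying cis-element reporter units, dosed 24 hours. Reporter mRNA quantified by RT-PCR, fluorescent primer extension, HpaI digestion and capillary electrophoresis. Bidirectional fitting relative to DMSO.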

Test [14] is described as follows: ATG_M_32_CIS: Attagene CIS-FACTORIAL HepG2 Assay for M32 Transcription Factor (Internal Marker) (AID 2282949).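 Note: background control marker of the multiplexed CIS panel rather than a real target.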 The settings on record: HepG2 Attagene cis-factorial M32 reporter, mRNA; actives raise or lower the signal. Summed up:
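Following 24 h chemical exposure of HepG2 cells transiently expressing cis-promoter reporter constructs, reporter transcript levels were determined by RT-PCR with fluorescent labelling and capillary electrophoresis, then fitted bidirectionally against DMSO.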

A short description of test [15]: ATG_M_06_CIS: Attagene CIS-FACTORIAL HepG2 Assay for M06 Transcription Factor (Internal Marker) (AID 2282950). The settings on record: HepG2 Attagene CIS-FACTORIAL M06 internal marker reporter; actives raise or lower the signal. A digest of the protocol: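 Fluorescence-labelled RT-PCR products from cis-promoter reporter units, cut with HpaI and resolved by capillary electrophoresis, give the signal. Cells are human HepG2, dosed for 24 h. Serves as background control, fitted relative to DMSO.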

Test [16] concerns the target Hypoxia-inducible factor 1-alpha (Homo sapiens) (UniProt Q16665). The test can be described thus: ATG_HIF1a_CIS: Attagene CIS-FACTORIAL HepG2 Assay for human Hypoxia Inducible Factor 1 (HIF1A) (AID 2282951). The note with it: HepG2 Attagene cis-factorial HIF1a reporter transcription; actives raise or lower the signal. Summed up: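 HepG2 cells transiently transfected with multiple cis-regulated reporter transcription units measure endogenous transcription factor activity. After 24 h exposure, reporter mRNA is quantified by RT-PCR with 6-FAM labelling, HpaI digestion and capillary electrophoresis. Bidirectional fitting against DMSO.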

The target of test [17] is Hepatocyte nuclear factor 6 (Homo sapiens) (UniProt Q9UBC0). The test can be described thus: ATG_HNF6_CIS: Attagene CIS-FACTORIAL HepG2 Assay for human Hepatocyte Nuclear Factor 6 (HNF6) (AID 2282952). The settings on record: HepG2 Attagene cis-factorial HNF6 reporter transcription; actives raise or lower the signal. A digest of the protocol: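 HepG2 cells transiently transfected with cis-element-driven multiple reporter transcription units, dosed 24 h; reporter mRNA quantified by RT-PCR, FAM primer extension, HpaI digestion and capillary electrophoresis; bidirectional fit versus DMSO baseline.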
Sequence of Hepatocyte nuclear factor 6 (Homo sapiens) (Q9UBC0 whole entry, looked up): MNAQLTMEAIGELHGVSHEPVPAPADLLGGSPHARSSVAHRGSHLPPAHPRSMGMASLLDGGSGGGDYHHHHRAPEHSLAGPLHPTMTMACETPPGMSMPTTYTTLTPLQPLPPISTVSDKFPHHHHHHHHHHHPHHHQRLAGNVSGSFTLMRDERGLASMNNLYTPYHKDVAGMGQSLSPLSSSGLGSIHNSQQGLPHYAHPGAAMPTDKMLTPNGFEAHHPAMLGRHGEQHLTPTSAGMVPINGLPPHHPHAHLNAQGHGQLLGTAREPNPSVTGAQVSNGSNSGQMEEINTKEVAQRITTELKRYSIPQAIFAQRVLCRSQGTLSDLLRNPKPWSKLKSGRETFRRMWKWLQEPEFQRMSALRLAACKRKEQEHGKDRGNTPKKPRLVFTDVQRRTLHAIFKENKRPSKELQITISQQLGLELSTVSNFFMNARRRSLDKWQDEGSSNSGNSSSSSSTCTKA

Test [18] deals with Heat shock factor protein 1 (Homo sapiens) (UniProt Q00613). Put plainly: ATG_HSE_CIS: Attagene CIS-FACTORIAL HepG2 Assay for human Heat Shock Transcription Factor 1 (HSE) (AID 2282953). The note with it: HepG2 HSE cis-reporter, Attagene RNA transcription; actives raise or lower the signal. Summed up:
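After a 24 h incubation with test chemical, transfected HepG2 cells were harvested for RNA; reporter transcripts were measured by RT-PCR and capillary electrophoresis. Values reflect gain or loss of signal relative to DMSO.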

Test [19] can be described thus: ATG_MRE_CIS: Attagene CIS-FACTORIAL HepG2 Assay for human Metal Responsive Element (MRE) (AID 2282954). The settings on record: HepG2 MRE cis-reporter transcription, Attagene multiplex; actives raise or lower the signal. Summed up:
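After a 24 h chemical exposure, transiently transfected HepG2 cells yield RNA whose reporter sequences are amplified, FAM-labelled and sized by capillary electrophoresis. Curves are fitted bidirectionally relative to DMSO.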

A short description of test [20]: ATG_PBREM_CIS: Attagene CIS-FACTORIAL HepG2 Assay for human Phenobarbital-responsive Enhancer Module (PBREM) (AID 2282955). The settings on record: HepG2 PBREM cis-reporter, Attagene multiplexed transcription; actives raise or lower the signal. Summed up: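 HepG2 cells transiently transfected with multiple cis-regulated reporter units measure endogenous transcription factor activity; 24 h compound exposure. Reporter mRNA quantified by RT-PCR, fluorescent labelling, HpaI digestion and capillary electrophoresis; bidirectional fit versus DMSO.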

SMILES strings stand for the structures. Active and inactive are the calls of the source. Rule for the calls: active = hit-call score of the fitted dose curve at least 0.9, where 1 is the maximum; inactive = score below 0.9.

Usually AC50 stands for the concentration giving half of the maximal activity seen.

Sequence of Hepatocyte nuclear factor 3-beta (Homo sapiens) (Q9Y261 whole entry, looked up): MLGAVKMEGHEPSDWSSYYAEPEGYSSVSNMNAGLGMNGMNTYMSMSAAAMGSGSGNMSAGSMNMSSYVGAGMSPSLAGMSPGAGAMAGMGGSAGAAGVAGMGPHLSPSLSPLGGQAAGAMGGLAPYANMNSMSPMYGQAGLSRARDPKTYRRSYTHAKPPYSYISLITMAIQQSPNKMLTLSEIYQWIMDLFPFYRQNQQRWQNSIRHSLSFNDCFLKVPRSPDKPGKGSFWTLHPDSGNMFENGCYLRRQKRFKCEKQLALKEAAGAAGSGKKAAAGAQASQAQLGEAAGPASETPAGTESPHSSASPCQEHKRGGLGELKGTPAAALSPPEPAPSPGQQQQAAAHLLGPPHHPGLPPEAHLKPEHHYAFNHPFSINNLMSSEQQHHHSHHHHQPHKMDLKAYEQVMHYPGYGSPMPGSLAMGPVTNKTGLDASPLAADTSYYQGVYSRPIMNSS
Sequence of Heat shock factor protein 1 (Homo sapiens) (Q00613 whole entry, looked up): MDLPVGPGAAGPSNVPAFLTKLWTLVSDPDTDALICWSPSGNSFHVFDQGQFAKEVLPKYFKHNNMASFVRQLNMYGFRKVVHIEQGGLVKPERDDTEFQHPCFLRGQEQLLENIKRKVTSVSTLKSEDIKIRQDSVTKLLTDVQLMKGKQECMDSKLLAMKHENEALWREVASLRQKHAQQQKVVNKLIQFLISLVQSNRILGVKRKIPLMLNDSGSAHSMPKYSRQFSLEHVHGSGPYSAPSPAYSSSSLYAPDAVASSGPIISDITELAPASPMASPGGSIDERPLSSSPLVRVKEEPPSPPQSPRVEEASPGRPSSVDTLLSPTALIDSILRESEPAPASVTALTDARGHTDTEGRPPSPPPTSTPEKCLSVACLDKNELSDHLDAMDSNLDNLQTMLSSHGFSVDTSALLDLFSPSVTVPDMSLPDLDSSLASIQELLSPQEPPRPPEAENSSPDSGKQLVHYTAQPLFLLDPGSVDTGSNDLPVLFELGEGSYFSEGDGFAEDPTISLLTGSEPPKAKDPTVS
Sequence of Hypoxia-inducible factor 1-alpha (Homo sapiens) (Q16665 whole entry, looked up): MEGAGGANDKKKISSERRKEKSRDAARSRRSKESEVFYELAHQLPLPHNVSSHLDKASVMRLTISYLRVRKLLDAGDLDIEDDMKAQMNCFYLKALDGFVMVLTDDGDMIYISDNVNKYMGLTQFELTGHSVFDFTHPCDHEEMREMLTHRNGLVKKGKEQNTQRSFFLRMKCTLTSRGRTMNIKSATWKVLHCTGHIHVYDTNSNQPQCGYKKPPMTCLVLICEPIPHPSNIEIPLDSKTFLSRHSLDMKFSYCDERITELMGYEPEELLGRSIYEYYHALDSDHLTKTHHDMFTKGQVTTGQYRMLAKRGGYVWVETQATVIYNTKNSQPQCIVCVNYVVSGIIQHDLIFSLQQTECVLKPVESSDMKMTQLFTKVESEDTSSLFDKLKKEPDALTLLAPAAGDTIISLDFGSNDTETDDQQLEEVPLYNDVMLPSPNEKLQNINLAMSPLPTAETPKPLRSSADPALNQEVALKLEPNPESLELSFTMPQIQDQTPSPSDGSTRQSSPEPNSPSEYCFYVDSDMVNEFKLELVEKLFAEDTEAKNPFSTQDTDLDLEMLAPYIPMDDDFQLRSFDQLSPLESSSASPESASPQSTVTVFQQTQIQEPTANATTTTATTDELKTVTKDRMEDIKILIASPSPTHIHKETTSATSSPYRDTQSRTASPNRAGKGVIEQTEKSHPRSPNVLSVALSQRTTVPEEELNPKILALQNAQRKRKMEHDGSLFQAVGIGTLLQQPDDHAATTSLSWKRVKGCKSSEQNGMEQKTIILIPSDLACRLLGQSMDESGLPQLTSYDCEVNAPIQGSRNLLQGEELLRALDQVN

`O=C1CC2CC1C1CCCC21` (configuration not stated): the result in test [1], in [2], in test [3], in test [4], in test [6] and in test [7] was inactive. Moreover, the call in test [8], in test [9], in [10], in [11], in [12] and in test [13] was inactive. Further, the call in test [14], in test [15], in test [16], in test [17], in test [18] and in [19] was inactive. The outcome in [20] was inactive. Moreover, the concentration at half-maximal activity (AC50) in test [5] was 19.8 µM (active).

As for `CC(C)c1ccc2c(C(C)C)cc(C(C)C)c(S(=O)(=O)O)c2c1`, the outcome in [1], in test [2], in [3], in test [4], in [6] and in [7] was inactive. The call in [8], in test [9], in test [10], in test [11], in [12] and in [13] was inactive. Also, the outcome in [14], in test [16], in test [17] and in test [18] was inactive. For the same compound, the half-maximal activity concentration (AC50) in [5] was 49.7 µM (active); in test [19], 21.1 µM (active).

As for `CCc1nccnc1C`, the result in test [1], in test [2], in test [3], in test [4], in [5] and in test [6] was inactive. The outcome in test [7], in test [8], in test [9], in test [10], in test [11] and in test [12] was inactive. In addition, the result in test [13], in [14], in test [15], in test [16], in test [17] and in [18] was inactive. The call in test [19] was inactive.
